Pf growth 96h = P. falciparum growth inhibition at 96 hour, primary screen for plastid delayed-death inhibitors; P. falciparum luciferase reporter growth, 96 h; Potency, µM (highest dose often 28.7 µM), for inactives: top-dose activity change, negative = inhibition, hits mostly inhibitors; 320,000 tested, 6.9% active; also: potency is read from the fitted curve at half-maximal effect; % is scaled to controls: 0 for no effect and ±100 for the full control effect
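P. falciparum expressing integrated firefly luciferase grown in erythrocytes (2% hematocrit, 0.05% parasitemia final) with compounds for 96 hours at 37 C, 5% CO2. Growth inhibition read as loss of luminescence after adding luciferase detection reagent.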
Pf growth 48h = inhibits P. falciparum growth in the first generation, 48 h | P. falciparum luciferase growth in erythrocytes, 48 h | Potency, µM (highest dose often 28.7 µM), inactives show at the highest dose activity change, negative = inhibition, usual class: inhibitors | 310,000 tested, 5.9% active | AID 504832; also: potency is read from the fitted curve at half-maximal effect; % is scaled to controls: 0 for no effect and ±100 for the full control effect
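Luminescence readout; reporter = integrated firefly luciferase in P. falciparum. RBC culture at 2% hematocrit, 0.1% parasitemia final, 37 C/5% CO2; decreased signal taken as growth inhibition.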
Shiga inhibitor = Shiga toxin inhibition; Vero cells, Shiga toxin protein synthesis inhibition reporter; inhibition, % at 38.7 µM; 290,000 tested, 9.2% active; in the data active = inhibition mostly above about 28%, no sharp cut-off; inactive = mostly below about 43%; also: 0% is about no effect
CHX counter = affects cycloheximide protein synthesis inhibition readout, counter-screen; cell reporter, cycloheximide protein synthesis inhibition counterscreen; 300,000 tested, 12% active; AID 2314; max response, %; in the data active = max response mostly above about 13%, no sharp cut-off; inactive = mostly below about 14%; also: read at 38.3 µM for the half of the compounds with a filed dose; 0% is about no effect
NS1 function inh = influenza NS1 inhibition; 270,000 tested, 0.4% active; AID 2326; Potency, µM (highest dose often 46.1 µM), without a hit: at the highest dose activity, positive = more growth; calls by dose curve; also: potency is read from the fitted curve at half-maximal effect; actives are rising curves; nearly all actives have a fitted effect of over 50% in size
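In this qHTS, NS1 from influenza A is expressed in budding yeast, where it slows growth. Cells are switched from glucose to 2% galactose medium (pH 6.0, -URA), treated with compound, and growth recovery is read at OD600.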
FBPA Giardia inh = blocks Giardia fructose-bisphosphate aldolase activity. A8B2U2. purified Giardia FBPA. Potency, µM (doses to about 59.6 µM), without a hit: top-dose activity, negative = inhibition, most hits filed as inhibitors. 290,000 tested, 0.71% active; also: potency is read from the fitted curve at half-maximal effect; % is scaled to controls: 0 for no effect and ±100 for the full control effect; nearly all actives have a fitted effect of over 55% in size
Target sequence (A8B2U2 whole entry, looked up): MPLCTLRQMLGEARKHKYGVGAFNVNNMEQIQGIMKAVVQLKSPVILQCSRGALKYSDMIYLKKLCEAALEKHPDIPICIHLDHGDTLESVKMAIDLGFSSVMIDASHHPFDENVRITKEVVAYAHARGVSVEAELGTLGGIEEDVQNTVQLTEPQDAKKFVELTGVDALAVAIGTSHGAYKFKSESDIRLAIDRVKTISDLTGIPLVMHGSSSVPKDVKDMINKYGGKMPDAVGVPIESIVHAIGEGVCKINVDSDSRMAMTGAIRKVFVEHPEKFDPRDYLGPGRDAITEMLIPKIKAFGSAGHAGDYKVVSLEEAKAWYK
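40 nM FBPA preincubated 10 min at RT with compound (up to 57.5 uM final), then substrate plus GAPDH/TPI/NAD/arsenate coupling and diaphorase/resazurin added. Fluorescence read after 20 min at RT, 525/598 nm.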
Starred values were filed as active, the others as inactive; i = inactive; ? = inconclusive; · = not tested or not shown; + = active, no number; ! = repeats disagree; [ ] = remark or other dose. Hits are enriched below; roughly 21% of the tested compounds scored in any of these assays. Unless noted, calls follow the shape of the dose curve; as a rule, active = well fitted curve in the direction sought with a large enough effect; inconclusive = small, poorly fitted or top-dose-only effect, or another doubt; inactive = no such curve, though single readings can be large; an effect the other way counts as inactive or inconclusive.

SMILES	Pf growth 96h	Pf growth 48h	Shiga inhibitor	CHX counter	NS1 function inh	FBPA Giardia inh
O=C(CN1C(=O)C(=O)N(C2CCCC2)C1=O)Nc1ccc(F)cc1F	-1.2%	-23.9%	·	·	·	·
COc1cccc(-c2nc(N3CCNCC3)c3ccccc3n2)c1	·	·	·	·	·	-6.0%
Cc1cc(C)n(-c2ccc(C(=O)OC(C)C)cc2)n1	0.0%	83.2%	15.2	20.4*	-32.1%	-2.5%
O=C(CSc1nncs1)NC(=O)Nc1ccc2c(c1)OCCO2	165.7%	106.8%	59.2*	45.3*	5.8%	1.6%
O=C(COc1ccccc1Cl)NC(=S)Nc1cccc(NC(=O)c2ccccc2Cl)c1	10.6%	-4.5%	2.5	12.9	-3.6%	-1.3%
COc1cccc(-c2cc(C(=O)N3C(C)CCCC3C)no2)c1 (configuration not stated)	8.2%	·	72.1*	99.6*	-104.5%	-4.1%
N#Cc1ccc(NC(=O)Cn2cnc([N+](=O)[O-])c2)cc1	11.7µM*	4.5%	-8.1	-2.6	7.6%	-8.0%
CC(C)OC(=O)CSc1nnnn1-c1ccc2c(c1)OCCO2	?	80.2%	64.1*	35.4*	-1.6%	6.0%
O=C(CCc1nc(-c2ccccc2F)no1)Nc1ccc(Oc2ccccc2)cc1	?	0.0%	-4.8	4.7	-24.2%	-6.9%
COC(=O)C1=C(c2ccccc2OCc2ccccc2)C[C@@H]2CC[C@H]1N2C(=O)NCc1ccc([N+](=O)[O-])cc1	?	11.7µM*	·	·	·	·
Cc1cc(C)c2c(N)c(C(=O)NC3CC3)sc2n1	?	38.3%	15.2	12.8	-25.5%	-7.2%
COc1ccc(CNc2nc(-c3cccc(NS(C)(=O)=O)c3)nc3ccccc23)c(OC)c1	·	·	·	·	·	-5.1%
COc1ccc(C#CC2C=CC(OC(C)=O)C(COC(C)=O)O2)cc1 (configuration not stated)	·	·	·	·	·	0.3%[12.9 µM]
COc1ccc(-n2c(CN3CCN(c4ccccc4OC)CC3)nc3ccc([N+](=O)[O-])cc3c2=O)c(OC)c1	-18.5%	13.1µM*	3.0	-3.3	7.3%	-23.3%
CCOc1ccc2nc(NC(=O)c3cccnc3)sc2c1	39.2%	56.1%	122.5*	75.1*	-6.7%	-5.8%
CN(CC(=O)Nc1ccc(S(=O)(=O)N2CCCC2)cc1)Cc1ccc(Cl)cc1	8.28µM*	?	-2.8	1.7	-19.1%	-5.8%
CCN(Cc1ccncc1)Cc1c(O)ccc2cc(Br)ccc12	6.57µM*	5.86µM*	33.9	2.8	·	8.89µM*
CN(C)c1cccc2c1C(=O)c1ccccc1C2=O	-2.0%	39.3%	27.1	13.3*	-10.6%	?
COc1ccc(OC)c(C2c3[nH]c4ccccc4c3C[C@H]3C(=O)N(CCCOC(C)C)CC(=O)N23)c1 (some centres not stated)	11.7µM*	7.38µM*	-10.2	-3.0	9.7%	0.3%
Cc1ccc(N/C=C/C(=O)C(C)(C)C)c(O)c1	?	·	67.7*	62.4*	7.9%	-25.0%
CCc1ccc(Nc2n[n+](-c3ccccc3)c(-c3ccc(SC)cc3)s2)cc1	4.65µM*	?	34.2*	33.3*	19.8%	-25.4%
Cc1ccccc1NC(=S)N(Cc1ccccc1)Cc1cccnc1	-5.0%	?	-12.8	11.2	-1.4%	6.4%
CCCCCC(=O)Nc1ccc(C(=O)COC(=O)c2ccccn2)cc1	67.0%	28.2%	·	·	·	·
CC(C)(CS)C(=O)N1CCC[C@H]1C(=O)O	·	·	·	·	·	-10.7%[21.7 µM]
COc1ccc(C(=O)Nc2ccc(O)cc2C(=O)O)cc1	17.5%	7.4%	-10.8	-4.0	3.0%	-23.3%
SMILES	Pf growth 96h	Pf growth 48h	Shiga inhibitor	CHX counter	NS1 function inh	FBPA Giardia inh
C=C(C)Cc1c(C)c(C#N)c2nc3ccccc3n2c1NCCCN(C)C	9.28µM*	?	11.0	-1.6	-4.5%	0.7%
CCCCn1c(N)c(N(CCOC)C(=O)CN(C)S(=O)(=O)c2ccc(F)cc2)c(=O)[nH]c1=O	2.1%	24.5%	·	·	·	·
CC(C)[C@@H](OCc1ccccc1)[C@H](C)CO/N=C1/[C@H]2OC2[C@@H](O)[C@H]2[C@H]1CCn1c(=O)n(-c3ccccc3)c(=O)n12 (some centres not stated)	·	·	·	·	·	-0.2%[12.9 µM]
NC(=O)CSc1nnc(-c2ccccc2)c(-c2ccccc2)n1	?	-3.1%	-20.7	-8.6	-3.6%	12.2%
CCCCc1nc2cc(C(=O)N3CCNC(=O)C3)ccc2o1	?	18.5%	1.2	14.4*	0.6%	5.7%
O=C(O)CC/C(=N\NC(=O)c1ccncc1)c1ccccc1	?	-13.8%	·	5.0	0.5%	-1.5%
O=C1N2CCSC2=NC1(NS(=O)(=O)c1ccccc1)C(F)(F)F (configuration not stated)	1.04µM*	-11.7%	-11.8	-3.8	-8.3%	4.4%
CN(C)S(=O)(=O)Nc1ccc(Br)cc1F	·	14.8%	11.1	-2.2	7.8%	5.4%
CC(C)Sc1cc(N2CCCC2)nc(-c2ccccc2)n1	?	?	8.4	-2.6	-13.8%	-3.3%
COc1ccc(/C(O)=C2/C(=O)C(=O)N(CCN(C)C)C2c2ccccn2)cc1OC (configuration not stated)	?	15.7%	-5.8	5.7	3.9%	?
CN(C)c1cccc(C(=O)NCc2ccccc2Cl)c1	7.0%	24.4%	44.7	19.4*	1.5%	-2.7%
Cc1cc2nc(-c3ccc[nH]c3=O)n(Cc3ccc(F)cc3)c2cc1C	-11.3%	-4.4%[0.00184 µM]	22.8	11.6*	-0.5%	-3.9%
COC(=O)C1=C(c2ccc(F)cc2OCc2ccccc2)C[C@@H]2CC[C@H]1N2C(=O)NC1CCCCC1	14.7µM*	?	·	·	·	·
CC(C)Cc1ccc(C(=O)Nc2ccc(Cc3ccncc3)cc2)o1	-23.6%	-21.3%	8.3	2.4	-24.0%	-0.7%
CCOC(=O)c1c(Nc2ccc(Cl)cc2)sc(/C=C2\C=Nc3ccccc32)c1O	·	4.15µM*	-7.3	-3.7	1.2%	-0.8%
Cc1occc1C(=O)Nc1cccc(Cl)c1Cl	91.9%	54.1%	48.3	24.4*	-11.8%	3.3%
CN1Cc2c(N3CCOCC3)nc3sc(C#N)c(N)c3c2CC1(C)C	?	?	-7.7	-2.0	-4.8%	-19.5%
COc1ccc(OC)c(CN2CCC(C(=O)N3CCOCC3)CC2)c1	9.28µM*	0.4%	-1.3	-0.9	-9.9%	-3.6%
COc1cccc(NC(=O)c2ccc(N3C(=O)C4CC=C(C)CC4C3=O)cc2)c1 (configuration not stated)	1.47µM*	18.1%	57.0	12.2	-2.3%	6.6%
Cc1ccccc1N1CCN(C2CCCN(C(=O)CCC3(C)CC3)C2)CC1 (configuration not stated)	?	-21.2%	-34.2	-1.6	-13.0%	·
COc1ccc2cc(C(=O)CCC(=O)O)ccc2c1	·	·	·	·	-6.2%	·
O=C(Nc1ccccc1)N1CCCC2(CCNCC2)C1	·	·	·	·	·	-3.4%
C=C1c2ccccc2O[C@H](C(=O)OCC)[C@@H]1C1CCCCC1 (tested in a mixture with another compound)	·	·	i	7.3	·	-1.8%[89.2 µM]
O=C(Nc1cccc2ccccc12)c1nn(C23CC4CC(CC(C4)C2)C3)cc1[N+](=O)[O-]	0.928µM*	?	-4.5	-4.6	24.9%	8.4%

High-throughput results deposited in PubChem BioAssay by National Center for Advancing Translational Sciences (NCATS).
